Results from PubChem BioAssay AID504332 (National Center for Advancing Translational Sciences (NCATS), 2011).
“And” between values parts separate entries of the source, which are not always exact repeats. Equal entries are not always repeated. The whole screen tested about 350,000 compounds, of which about 31,000 (8.9%) were called active. Inconclusive results (about 15%) are left out. The sample holds actives, similar compounds and a random draw of the others, so the mix is not that of the screen. Calls follow the shape of the dose curve; as a rule, active = well fitted inhibition curve with a large enough effect; inconclusive = small, poorly fitted or top-dose-only effect; inactive = no such curve, though single readings can be large or run the other way.

target: Histone-lysine N-methyltransferase EHMT2 (Homo sapiens) (UniProt Q96KQ7); experiment: qHTS Assay for Inhibitors of Histone Lysine Methyltransferase G9a; settings: G9a H3K9 monomethylation, AlphaScreen, 2 h; series mostly up to 59 µM; activity, negative = inhibition: at the top concentration; also: nearly all actives have a fitted effect of over 75% in size
Sequence (Q96KQ7 913-1193 limits assumed): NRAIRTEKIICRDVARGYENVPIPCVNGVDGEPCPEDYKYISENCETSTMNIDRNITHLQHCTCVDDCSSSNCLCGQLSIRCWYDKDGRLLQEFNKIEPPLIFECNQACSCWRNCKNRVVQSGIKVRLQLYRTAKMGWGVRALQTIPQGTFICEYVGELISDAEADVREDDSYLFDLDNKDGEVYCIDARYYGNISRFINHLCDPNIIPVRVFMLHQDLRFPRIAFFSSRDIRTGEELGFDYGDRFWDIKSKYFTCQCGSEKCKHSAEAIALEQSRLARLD
In short: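 Compounds were preincubated with 20 nM G9a for 15 min, after which biotinylated H3K9 peptide (500 nM) and SAM (20 uM) started a 2 h room-temperature reaction. Monomethylated product was quantified by antibody-based AlphaScreen chemiluminescence.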
% is scaled to controls: 0 for no effect and ±100 for the full control effect; potency is read from the fitted curve at half-maximal effect.

| Compound | activity, negative = inhibition | Potency |
| --- | --- | --- |
| COc1cccc(NC(=O)CN(C)C(=O)c2ccccc2CCc2ccccc2)c1 | 3.17% [at 12.7 µM] (inactive) | – |
| O=C(Cn1c(-c2cccs2)cc2ccccc21)NCCc1ccc(Cl)cc1 | 8.69% (inactive) | – |
| COc1ccccc1CN1CCN(C(c2ccccc2)c2ccccc2)CC1 | – | 10 µM (active) |
| Cc1cc(NC(=O)c2ccccc2C)no1 | -11.2% [at 102 µM] (inactive) | – |
| CC1CCCC(C)N1C(=O)CSc1nnnn1C1CCCC1 (stereo not given) | 3.58% [at 102 µM] (inactive) | – |
| Cc1cccc(CC(=O)N2CC(=O)Nc3ccc(F)cc3C2c2ccccc2)c1 (stereo not given) | 2.59% (inactive) | – |
| CCN(CCCNC(=O)CSc1cc(=O)n(C)c2cc(Cl)ccc12)c1cccc(C)c1 | – | 17.8 µM (active) |
| CCN(CC(=O)NCc1ccc(Cl)cc1)C(=O)CSc1ccccc1 | -1.68% [at 12.7 µM] (inactive) | – |
| O=C(CCNS(=O)(=O)c1ccccc1C(F)(F)F)Nc1ccncc1 | -8.2% [at 12.7 µM] (inactive) | – |
| CCNS(=O)(=O)c1ccc(NC(=O)CSc2nc(-c3ccco3)cc(C(F)(F)F)n2)cc1 | 0.35% (inactive) | – |
| Cc1ccc(CNC(=O)c2c(O)nc3c(C)cccn3c2=O)cc1 | -10.5% (inactive) | – |
| COc1ccc(S(=O)(=O)N2CCC(C(=O)NCCC(=O)NCc3cccc(OC)c3)CC2)cc1 | 7.88% [at 102 µM] (inactive) | – |
| Cc1ccc(/C=C/C(=O)Nc2ccc([N+](=O)[O-])c(NC(=O)/C=C/c3ccc(C)o3)c2)o1 | – | 22.4 µM (active) |
| COc1ccc(NC(=O)COC(=O)c2n[nH]c3ccccc23)c(OC)c1 | 3.57% [at 12.7 µM] (inactive) | – |
| CC(NC(=O)CN(C)S(=O)(=O)c1ccc(F)cc1)C1CC2CCC1C2 (stereo not given) | 11.8% [at 12.7 µM] (inactive) | – |
| Cc1ccccc1C(=O)Nc1cc(C)c(O)c(-c2nc3ccccc3o2)c1 | 0.528% (inactive) | – |
| CCOc1ccc(C(C)=O)cc1COC(=O)CN1C(=O)NC2(CCCC2)C1=O | – | 56.2 µM (active) |
| COc1ccccc1CNc1nc(-c2c(C)noc2C)nc2ccccc12 | -6.92% [at 0.501 µM] (inactive) | – |
| CCC(=O)N1CCc2cc(Br)cc(S(=O)(=O)Nc3ccc(C)cc3C)c21 | -3.03% (inactive) | – |
| CC(C)(C)OC(=O)NCCCCCC(=O)N/N=C/c1coc2ccccc2c1=O | -6.59% [at 102 µM] (inactive) | – |
| Cc1csc2nc(COC(=O)c3ccccc3NC(=O)c3ccccc3Cl)cc(=O)n12 | 6.79% (inactive) | – |
| Cc1nn(C(C)C(=O)NCCc2ccccc2)c(=O)c2c1sc1ccccc12 (stereo not given) | 6.6% (inactive) | – |

| Compound | activity, negative = inhibition | Potency |
| --- | --- | --- |
| COc1cc2ccccc2cc1C(=O)N1CCOCC1 | -27.4% [at 102 µM] (inactive) | – |
| COc1ccc(N2CCN(Cc3nnc(-c4ccccc4)o3)CC2)cc1 | – | 35.5 µM (active) |
| CCCCCCn1c(CN2CCCC(C)C2)nc2c1c(=O)n(C)c(=O)n2C (stereo not given) | -8.22% (inactive) | – |
| Cc1[nH]n(C(N)=S)c(=O)c1N=Nc1ccc(Cl)cc1Cl | – | 44.7 µM (active) |
| CCS(=O)(=O)N1CCc2cc(C(=O)NCc3ccc(C)cc3)ccc21 | -2.49% (inactive) | – |
| Cc1ccc2c(=O)c(C(=O)c3ccc(F)cc3)cn(CC(=O)NC3CCCCC3)c2n1 | -25.3% (inactive) | – |
| Fc1ccc(OCc2nn3c(Cn4nnc5ccccc54)nnc3s2)cc1 | – | 11.2 µM (active) |
| COc1ccccc1OCC(=O)OCc1cc(-c2ccco2)on1 | 3.66% [at 12.7 µM] (inactive) | – |
| COc1ccccc1N=Cc1c(O)c2ccccc2oc1=O | 12.8% (inactive) | – |
| CCOc1cc(C)c(S(=O)(=O)NCc2ccccn2)cc1C | 15.8% [at 102 µM] (inactive) | – |
| O=C(CSc1nnc(-c2ccco2)o1)NCC(=O)c1ccccc1 | 81.8% (inactive) | – |
| COCCNC(=S)N(Cc1cccnc1)Cc1ccc(OC)c(OC)c1 | 17.6% [at 102 µM] (inactive) | – |
| COc1ccccc1C(CNC(=O)c1cccc(S(=O)(=O)Nc2ccc(F)cc2)c1)N(C)C (stereo not given) | 17.4% [at 12.7 µM] (inactive) | – |
| O=C(Nc1ccc(S(=O)(=O)N2CCCCCC2)cc1)c1c(F)cccc1F | -5.59% [at 12.7 µM] (inactive) | – |
| O=C(COC(=O)C1(c2ccc(F)cc2)CCCC1)N1CCNC1=O | 19.8% [at 12.7 µM] (inactive) | – |
| Cc1cc(=O)[nH]c(=S)[nH]1 | -41.8% [at 2.33 µM] (inactive) | – |
| CCc1nnc(NS(=O)(=O)c2ccc(NS(=O)(=O)c3ccccc3)cc2)s1 | 2.62% [at 12.7 µM] (inactive) | – |
| Cc1ccc(SCC(=O)Nc2ccc3oc(-c4ccccc4C)nc3c2)cc1 | 9.03% (inactive) | – |
| O=S(=O)(c1ccc(Br)cc1)N1CCC(c2nc3ccccc3[nH]2)CC1 | – | 70.8 µM (active) |
| COc1cccc(NC(=O)Cn2c(=O)cc(C)c3c(C)nn(-c4cccc(F)c4)c32)c1 | 6.73% (inactive) | – |
| COc1ccccc1-n1cn[nH]c1=S | -42.9% [at 12.7 µM] (inactive) | – |
| Cc1ccc(C(=O)Nc2ncccc2C)cc1S(=O)(=O)N1CCOCC1 | 22.2% [at 12.7 µM] (inactive) | – |

| Compound | activity, negative = inhibition | Potency |
| --- | --- | --- |
| COCCN(C(=O)CSCc1ccc(C)cc1)c1c(N)n(CC(C)C)c(=O)[nH]c1=O | 19% [at 12.7 µM] (inactive) | – |
| COc1ccc(/C=N/Nc2cc(N3CCOCC3)nc(C)n2)c(OC)c1 | -10.8% [at 102 µM] (inactive) | – |
| Cc1noc(NS(=O)(=O)c2ccc(NC(=O)c3oc4ccc(F)cc4c3C)cc2)c1C | -20.8% [at 102 µM] (inactive) | – |
| COc1ccc(N2C(=O)C3C(C2=O)C(C(=O)c2ccccc2)N2CCCC32)cc1 (stereo not given) | – | 10 µM (active) |
| CC(C)C(=O)Nc1nnc(SCC(=O)N2C(C)CCCC2C)s1 (stereo not given) | – | 79.4 µM (active) |
| Cc1ccc(NC(=O)c2c(NC(=O)CCC(=O)O)sc3c2CCCCC3)cc1 | – | 28.2 µM (active) |
| O=C(Nc1ccccc1F)C(c1ccccc1)N1Cc2ccccc2C1=O (stereo not given) | -1.89% (inactive) | – |
| Cc1ccccc1Nc1scc(-c2ccc(Br)cc2)[n+]1-c1ccccc1C | – | 20 µM (active) |
| COC(=O)C(C)Sc1nc2c(c(=O)n(C)c(=O)n2C)n1Cc1cccc(C)c1 (stereo not given) | – | 20 µM (active) |
| COc1ccc(N2CC(C(=O)N[C@@H](C)C(=O)N3CCCCC3)CC2=O)cc1 (stereo not given in full) | 13.8% [at 102 µM] (inactive) | – |
| Cc1ccc(Cl)cc1-n1ncc2c(N3CCC(C(N)=O)CC3)ncnc21 | 2.61% (inactive) | – |
| Cc1ccc(OCC(=O)OCc2cc(=O)n3nc(C4CC4)sc3n2)cc1 | 11.3% (inactive) | – |
| O=c1[nH]c(=O)c2nc3ccccc3nc2[nH]1 | -3.42% [at 12.7 µM] (inactive) and 46.4% [at 12.7 µM] (inactive) | – |
| COc1ccc(C)cc1N(CC(=O)N1CCC(C)CC1)S(=O)(=O)c1ccc(C)cc1 | -37.9% (inactive) | – |
| C=CCn1c(SCC(=O)NCC2CCCO2)nc2sc(C)c(C)c2c1=O (stereo not given) | 48.6% [at 102 µM] (inactive) | – |
| CCCOc1ccc(C2=CSC3=NCCN23)cc1Cl | -12.4% [at 102 µM] (inactive) | – |
| Cc1c(C(=O)N(C)C)sc2c1c(=O)n(-c1ccc(F)cc1)c(=O)n2CC(=O)N(C)c1ccccc1 | 1.6% (inactive) | – |
| Cc1csc(NC(=O)C2CCN(S(=O)(=O)c3ccccc3)CC2)n1 | -7.29% [at 102 µM] (inactive) | – |
| Cc1cc(OCCN2CCCC2)cc(C(C)C)c1 | – | 11.2 µM (active) |
| Cc1ccc(CCNC(=O)c2ccc3c(c2)nc2n3CCC(C)C2)cc1 (stereo not given) | 7.37% (inactive) | – |
| O=C(Nc1cccc([N+](=O)[O-])c1)Nc1ccc(Cl)cn1 | 0.0678% [at 102 µM] (inactive) | – |
